Screening results: PubChem BioAssay, National Center for Advancing Translational Sciences (NCATS)
The full list was thinned out, with hits kept by preference.
p53 reactivation: re-activators of mutant p53; H1299 p53-A138V BP100-luciferase reporter, luminescence, 24 h; Potency, µM (highest dose often 92.2 µM), inactives show at the highest dose activity change, positive = activation, most hits filed as activators; 320,000 compounds, 0.063% hits; AID 504706; also: % of control where 0% means no effect; nearly all actives have a fitted effect of over 45% in size
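H1299 (p53-null), stable ts p53-A138V + BP100-Luc; 1000 cells/well, Opti-MEM/10% FBS; cpd 4 pt, 1:5; 24 h, 37 deg C, 5% CO2; detection reagent 10 min RT; luminescence.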
Eya2 inh: blocks the phosphatase activity of human Eya2; O00167; recombinant Eya2, OMFP fluorescence dephosphorylation (OMFP is methylfluorescein phosphate); Potency, µM (top dose mostly 76.9 µM), without a hit: top-dose activity, negative = inhibition, usual class: inhibitors; 330,000 compounds, 0.006% hits; AID 488837; also: % is scaled to controls: 0 for no effect and ±100 for the full control effect
Target sequence (O00167 whole entry, looked up): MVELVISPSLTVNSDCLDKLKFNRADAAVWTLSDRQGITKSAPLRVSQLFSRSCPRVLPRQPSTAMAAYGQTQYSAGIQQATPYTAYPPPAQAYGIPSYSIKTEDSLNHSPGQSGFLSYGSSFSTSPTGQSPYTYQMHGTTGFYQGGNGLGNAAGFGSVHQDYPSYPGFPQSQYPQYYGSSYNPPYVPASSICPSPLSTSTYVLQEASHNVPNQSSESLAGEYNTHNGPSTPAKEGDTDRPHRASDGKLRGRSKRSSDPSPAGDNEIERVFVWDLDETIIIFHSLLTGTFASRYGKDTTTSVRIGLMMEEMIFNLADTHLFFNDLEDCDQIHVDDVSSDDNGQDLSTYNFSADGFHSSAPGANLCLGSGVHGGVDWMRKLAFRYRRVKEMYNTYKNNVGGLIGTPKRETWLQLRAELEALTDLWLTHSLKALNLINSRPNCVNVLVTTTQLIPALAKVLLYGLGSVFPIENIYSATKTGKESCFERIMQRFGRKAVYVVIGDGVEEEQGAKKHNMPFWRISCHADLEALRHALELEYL
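Eya2 protein (added as 0.2 uM solution) was preincubated with compound for 10 min at ambient temperature in 50 mM HEPES pH 7.5, 50 mM NaCl, 5 uM MgCl2, 0.05% BSA, 1 mM DTT. OMFP (added at 50 uM) then reacted 10 min; fluorescence read at 485/525 nm.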
MmCpn inh: M. maripaludis TRiC chaperonin inhibition. purified Mm-Cpn ATPase, ADP Transcreener TR-FRET. Potency, µM (highest dose often 76.9 µM), for the others: top-dose activity, negative = inhibition, actives largely listed as inhibitors. 330,000 compounds, 0.031% hits; also: % is scaled to controls: 0 for no effect and ±100 for the full control effect; nearly all actives have a fitted effect of over 80% in size
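ATP (10 uM final) was added to archaeal chaperonin (25 nM final) after 10 min exposure to test compound at 37°C; after 30 min further incubation, ADP was detected by competitive TR-FRET.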
USP2a inh: blocks human ubiquitin-specific protease USP2a; O75604; USP2 core, Ub-CHOP2 coupled fluorogenic reporter, 485/531; Potency, µM (series often up to 38.3 µM), without a hit: at the highest dose activity change, negative = inhibition, hits mostly inhibitors; 330,000 compounds, 0.01% hits;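 also: plate controls were DMSO wells for no effect and full inhibition by NEM control for full effect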
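Cell-free coupled assay: 10nM USP2 core preincubated 30min RT with compound in Tris-HCl pH 8.0/CaCl2/CHAPS buffer, then 25nM Ub-CHOP2 and 25nM reporter substrate; fluorescence (Ex 485/Em 531) read after 60min RT, normalized to NEM inhibition, concentration-response curves fitted.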
Integrin act MD: integrin-mediated muscular dystrophy alleviation activation | Potency, µM (highest dose often 38.3 µM), for the others: top-dose activation, hits mostly activators | 350,000 compounds, 0.064% hits | AID 624291 | alpha7betagal myoblasts, beta-gal FDG fluorescence, 48 h;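 also: 100% = response of the positive control SU9516; nearly all actives have a fitted effect of over 60% in size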
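Alpha7betagal+/- myoblasts (passage 13) were plated 16-24 hr, then exposed to compounds (1:260 dilution of DMSO stock) for 48 hours at 37C. After MPER lysis, β-galactosidase reporter activity was read as FDG fluorescence (ex 480/em 540) after 30 minutes.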
ClpP mod: qHTS Assay for Activators of ClpP; ATP-dependent Clp protease proteolytic subunit (Bacillus subtilis (strain 168)), P80244; purified B. subtilis ClpP, FRET peptide cleavage, 20 min; Potency, µM (doses to about 57.5 µM), inactives show at the highest dose activity change, negative = active; 340,000 compounds, 1.9% hits; active = well fitted falling curve with a large enough effect; inconclusive = small, poorly fitted or top-dose-only effect; inactive = no such curve, though single readings can be large or run the other way; also: the source files actives as falling curves though it sought activators and does not explain the sign; nearly all actives have a fitted effect of over 65% in size
Target sequence (P80244 whole entry, looked up): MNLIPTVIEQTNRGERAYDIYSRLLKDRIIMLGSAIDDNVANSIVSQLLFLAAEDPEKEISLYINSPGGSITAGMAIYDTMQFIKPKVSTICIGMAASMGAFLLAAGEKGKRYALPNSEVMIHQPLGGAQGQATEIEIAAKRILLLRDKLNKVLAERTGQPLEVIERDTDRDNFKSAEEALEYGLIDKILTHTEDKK
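Purified B. subtilis ClpP, 10 microg/mL final in Tris/HCl pH8 with KCl, BSA, glycerol and Tween-20, cleaved an Abz/nitrotyrosine-quenched decapeptide. Fluorescence (ex 320, em 430) was read at 0 and 20 min at room temperature. Delta was normalized to 5.8 microM ADEP and DMSO/no-enzyme controls.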
* hit, by the source's call; ? = inconclusive; nt = no result given; [ ] = dose if it differs, or a comment. Unless noted, calls follow the shape of the dose curve; as a rule, active = well fitted curve in the direction sought with a large enough effect; inconclusive = small, poorly fitted or top-dose-only effect, or another doubt; inactive = no such curve, though single readings can be large; an effect the other way counts as inactive or inconclusive. Potency is read from the fitted curve at half-maximal effect.

SMILES | p53 reactivation | Eya2 inh | MmCpn inh | USP2a inh | Integrin act MD | ClpP mod
O=C1NC(=O)c2cc(NC(=O)C3CCCCC3)ccc21 | 2% | -30% | -2% | 2% | -9% | 25µM*
CN1CCN(CCCNC(=O)c2ccc(CSCc3cccc(Cl)c3)o2)CC1 | -5% | 12% | 3% | 1% | -41% | 14µM*
CC1CCCN(C(=O)COC(=O)c2n[nH]c3ccccc23)C1 (centres undefined) | 19% | -12% | -2% | 0% | -17% | 22µM*
Cc1ccc(Nc2nc(-c3c(C)nc4ncccn34)cs2)cc1 | -4% | -9% | -4% | -1% | 4% | -28%
NNC(=O)Cn1c(-c2ccccn2)nc2ccccc21 | 4% | 2% | 1% | 0% | 7% | 0%
Cc1cc(C)c2cc(CN(CCO)Cc3nnnn3Cc3ccc(F)cc3)c(=O)[nH]c2c1 | -15% | -6% | 0% | 1% | -13% | 20µM*
C=CCSC1=C(C#N)C(c2ccccc2C)CC(=O)N1 (centres undefined) | -10% | 19% | 0% | 3% | -6% | 28µM*
Cc1cccc(CNC(=O)C2CCN(c3nc4ccc(Cl)cc4[nH]3)CC2)c1 | nt | nt | nt | nt | nt | -2%
COc1ccc(OC)c(NC(=O)c2nc(S(=O)(=O)Cc3ccccc3F)ncc2Cl)c1 | nt | nt | nt | nt | nt | -16%
COc1ccccc1C(=O)NCCSCc1ccccc1Cl | -12% | -14% | -1% | 1% | -9% | 7.1µM*
COCCn1c(N)c(C(=O)Nc2sc3c(c2C(=O)OC)CCCC3)c2nc3ccccc3nc21 | 16% | 10% | -3% | 0% | ? | 0%
Cc1ccc(NCc2nc3ccccc3n2C)cc1 | nt | -13% | 3% | 1% | 12% | 14µM*
O=C(NCc1ccco1)c1ccc(COc2ccccc2Cl)cc1 | 2% | 19% | 1% | 3% | -6% | -2%
COc1cccc(/C=C/c2nccc3ccccc23)c1OC | nt | nt | nt | nt | nt | -18%
Cc1cccc(N=c2oc3cc(O)ccc3cc2C(N)=O)c1 | ? | 4% | 0% | 5% | 0% | 28µM*
Cc1ccccc1N(CC(=O)N/N=C/c1ccc(N(C)C)cc1)C(=O)c1ccccc1 | 23% | 6% | -3% | -7% | -1% | 35µM*
O=C(Cc1ccccc1)NCCn1ccc2ccccc21 | 13% | -25% | -5% | 1% | -16% | -2%
CCOCCCn1cnc2c3cc(F)ccc3n(C)c2c1=O | 4% | -29% | 1% | 2% | 19% | 4%
Cc1cc(C(=O)COC(=O)CNC(=O)c2ccco2)c(C)n1Cc1ccco1 | 0% | 4% | ? | 5% | -1% | -1%
O=S(=O)(Nc1nc2ccccc2nc1Nc1cccc(S(=O)(=O)N2CCCCC2)c1)c1ccccc1 | -5% | -6% | -9% | -18% | -28% | 25µM*
Cc1ccccc1OCCNC(=O)CNC(=O)c1ccccc1O | 3% | 6% | 1% | 5% | -5%[7.66 µM] | 28µM*
Cc1nc2ccc(C(=O)OC(C)C(=O)c3c(C)[nH]c4ccccc34)cc2nc1C (centres undefined) | nt | nt | nt | nt | nt | -1%
COc1ccc(C(NC(=O)COc2ccc(C#N)cc2)c2ccc(OC)cc2)cc1 | nt | nt | nt | nt | nt | -1%
COC(=O)c1ccc(COc2ccc3c(C)c(C)c(=O)oc3c2C)o1 | -1% | 12% | 0% | 6% | 8% | -13%
Cc1ccc(-n2c(=O)c3ccc(C(=O)NCc4ccccc4Cl)cc3n(Cc3cccc(F)c3)c2=O)cc1 | nt | nt | nt | nt | nt | -1%
SMILES | p53 reactivation | Eya2 inh | MmCpn inh | USP2a inh | Integrin act MD | ClpP mod
CCCc1nn(C)c2c(=O)[nH]c(-c3ccccc3OCC)nc12 | 6% | 6% | -1% | 1% | -9% | 20µM*
CC(=O)Nc1ccc(NC(=O)C2(c3cccs3)CCOCC2)cc1 | nt | nt | nt | nt | nt | 0%
N#Cc1nc(-c2ccco2)oc1NCCc1ccccc1 | -2% | -11% | -1% | 3% | 7% | 28µM*
Cc1nn2c(N3CCN(c4ccccn4)CC3)cc(C(C)C)nc2c1-c1ccccc1 | 4% | -9% | ? | -8% | -6% | 28µM*
COC(=O)c1ccccc1NC(=O)c1cccc(COc2ccccc2Cl)c1 | ? | 2% | 0% | 0% | -9% | 25µM*
CCCCc1ccc(S(=O)(=O)N/N=C(/C)c2ccncc2)cc1 | -8% | -3% | 1% | 2% | -35% | 32µM*
CN1C(=O)C2(N=c3ccccc3=N2)c2ccccc21 | 0% | -5% | -1% | 1% | 1% | 13µM*
COC(=O)c1c(-n2cnnn2)sc(C)c1C | -3% | 12% | 1% | 0% | 16% | 22µM*
Cc1ccc(NC(=O)N2CC=C(c3c[nH]c4ccccc34)CC2)cc1Cl | nt | nt | nt | nt | nt | -15%
COc1ccc2oc(C(=O)OCC(=O)Nc3ccccc3OC)c(C)c2c1 | 8% | 21% | -1% | -1% | -4% | -1%
COc1cc(-c2nc(C(N)=O)c3c(n2)n(-c2cccc(C)c2)c(=O)n3C)cc(OC)c1OC | nt | nt | nt | nt | nt | 22µM*
Cc1ccc(-c2cc3nn(-c4ccccc4)c(N)c3c(=O)o2)cc1 | 7% | -11% | -13% | -5% | 11%[7.66 µM] | 32µM*
Cc1cc(C(=O)Nc2ccc3ccccc3c2)c(C)o1 | 25µM* | -5% | 1% | 1% | 4% | nt
COc1ccc(-n2nc3ccc(NS(C)(=O)=O)cc3n2)cc1Cl | 16% | 3% | -11% | 2% | 8% | 28µM*
CCN(CC)c1ccc(/C=N/NC(=O)CC(C)C)cc1 | 8% | 2% | -1% | 1% | 14% | 18µM*
Nc1ccc(C(=O)Nc2ccc(OC(F)(F)C(F)F)c(NC(=O)c3ccc(N)cc3)c2)cc1 | -9% | -2% | 1% | -2% | -19% | 16µM*
CCCN1C(=O)c2ccccc2NC1c1ccc(OC)c(COc2ccc([N+](=O)[O-])cc2)c1 (centres undefined) | nt | nt | nt | nt | nt | -9%
COC(=O)c1c(-c2ccc(OC)cc2)sc2ccc(OC)cc12 | 7% | ? | 45µM* | 1% | 0% | ?
Cc1ccc(C(=O)OCc2nc3ccsc3c(=O)[nH]2)o1 | -6% | 27% | -2% | 1% | 7% | -4%
CCn1c(SCC(=O)O)nnc1-c1ccc(S(=O)(=O)N2CCCC2)cc1 | 2% | -6% | -1% | 0% | 9% | nt
